Assay results reported in PubChem BioAssay.
Active and inactive are the calls of the source.

Legend:
[1] = target: Albumin (Bos taurus) (UniProt P02769); assay: compounds binding labelled BSA control protein – biochemical, small-molecule microarray, Alexa647 label, 635/667 nm fluorescence, artefact control for SMM control protein annotation, profiling panel (AID 1118); details: BSA-A647 binding, fluorescence 635 nm, higher = more signal;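 note: score merges 667 nm emission intensity and signal-to-noise per printed compound spot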
[2] = probe aXIP binding to arrayed compounds – biochemical, NeuroSMM set, 635/667 nm fluorescence, primary screen (AID 1119); details: small-molecule microarray, higher = more signal, called active from +8 up or from −8 down;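 note: probe is the protein aXip251-270 applied at 1 µg/mL to compound-printed slides; binding of probe to printed compounds measured as 667 nm fluorescence plus signal to noise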
[3] = probe aNOTCH3 binding on compound microarray – biochemical, small-molecule microarray, 635/667 nm fluorescence, primary screen (AID 1120); details: higher = more signal;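 note: probe is a biotin-tagged antibody raised against NOTCH3 rather than NOTCH3 protein; score merges spot fluorescence near 667 nm with spot signal to noise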
[4] = probe aNOTCH2 binding on compound microarray – biochemical, small-molecule microarray, 635/667 nm fluorescence, primary screen (AID 1121); details: higher = more signal;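 note: score merges feature fluorescence read at 667 nm with its signal to noise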
[5] = target: Carbonic anhydrase 2 (Homo sapiens) (UniProt P00918); assay: compounds binding carbonic anhydrase 2 – biochemical, small-molecule microarray, Alexa647-labelled CAII, profiling panel (AID 1122); details: CAII-A647 binding fluorescence, higher = more signal
[6] = COS7 lysate on small-molecule microarray, probe aHis, 635 nm (AID 1123); details: COS7 cell lysate, fluorescence, higher = more signal;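 note: z-score combines 667nm fluorescence intensity with signal-to-noise per printed compound spot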
[7] = probe aLAP1 signal on lysate-treated microarray – cell lysate, small-molecule microarray, COS7 lysate, primary screen (AID 1124); details: probe aLAP1, fluorescence, higher = more signal;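 note: lysate comes from COS7 cells expressing LAP1 and is applied at 0.3 µg/mL; score merges spot fluorescence near 667 nm with signal-to-noise over triplicate slides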
[8] = tested on: Sam68 (KHDRBS1); assay: compounds binding KHDRBS1 protein – biochemical, small-molecule microarray, 635 nm fluorescence, primary screen (AID 1125); details: higher = more signal;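 note: score merges 667 nm channel intensity with signal to noise over triplicate slides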
[9] = tested on: Chordin-like protein 2 (CHRDL2); assay: compounds binding chordin-like 2 – biochemical, small-molecule microarray, 635 nm fluorescence, primary screen (AID 1126); details: fluorescence 635 nm, higher = more signal;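 note: printed compound slides probed with Chrdl2 protein at 4 µg/mL for 1 h at 4 C; score merges 667 nm emission intensity with signal to noise over three replicate slides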
[10] = target: Concanavalin-A (Canavalia ensiformis) (UniProt P02866); assay: compounds binding concanavalin A lectin – biochemical, small-molecule microarray, Alexa647 label, 635 nm, artefact control for SMM control protein annotation, primary screen (AID 1127); details: ConA-A647 binding fluorescence, higher = more signal;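 note: z combines 667 nm emission intensity with signal-to-noise across three replicate slides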
[11] = compounds binding Alexa647 anti-His antibody – biochemical, small-molecule microarray, 635 nm fluorescence, artefact control for SMM control protein annotation, primary screen (AID 1128); details: higher = more signal;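 note: score merges feature fluorescence with signal-to-noise for each printed compound spot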
[12] = tested on: Human papillomavirus type 1a E7 protein (residues 1-88); assay: HPV1a E7 small-molecule binders, primary screen, biochemical, small-molecule microarray, residues 1-88, 635 nm (AID 1129); details: small-molecule microarray binding, fluorescence 635 nm; higher = more signal
[13] = target: Focal adhesion kinase 1 (Homo sapiens) (UniProt Q05397); assay: PTK2 protein binding on printed compound slides – biochemical, small-molecule microarray, 635/667 nm fluorescence, BSA, DTT, primary screen (AID 1130); details: 635 nm fluorescence, higher = more signal;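 note: composite of spot emission at 667 nm and signal to noise over triplicate slides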
[14] = tested on: Fibrinogen (Alexa647-labelled); assay: Alexa647-fibrinogen binding to printed small molecules – biochemical, small-molecule microarray, 635/667 nm fluorescence, artefact control for SMM control-protein annotation, profiling panel (AID 1131); details: fibrinogen-A647 binding fluorescence, higher = more signal;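 note: z-score merges 667 nm fluorescence with per-spot signal-to-noise over triplicate slides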
[15] = target: Follistatin (Homo sapiens) (UniProt P19883); assay: FST protein binding to printed compounds – biochemical, small-molecule microarray, 635/667 nm fluorescence, primary screen (AID 1132); details: 635 nm fluorescence, higher = more signal
[16] = target: Fibroblast growth factor 2 (Homo sapiens) (UniProt P09038); assay: basic fibroblast growth factor binding to printed compounds – biochemical, small-molecule microarray, 635/667 nm fluorescence, primary screen (AID 1133); details: FGF2, fluorescence 635/667, higher = more signal
[17] = JC-1 mitochondrial potential readout, lung cancer cells – cell-based, A549, JC-1 fluorescence, basal, 24 h, 100 nL, profiling panel (AID 1138); details: higher = more signal;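 note: A549 lung adenocarcinoma cells under basal conditions with no added stimulus; test concentration not given here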
[18] = tested on: Lefty1; assay: Lefty1 protein binding to printed compounds – biochemical, small-molecule microarray, 635/667 nm fluorescence, primary screen (AID 1139); details: fluorescence 635/667, higher = more signal
[19] = tested on: wheat germ agglutinin (Triticum aestivum), Alexa647-labelled; assay: Alexa647-WGA lectin binding to printed small molecules – biochemical, small-molecule microarray, 635/667 nm fluorescence, artefact control for SMM control-protein annotation, profiling panel (AID 1140); details: WGA-A647 binding, 635 nm fluorescence, higher = more signal;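 note: score merges 667 nm feature emission with signal to noise over triplicate slides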
[20] = target: Luciferin 4-monooxygenase (Photinus pyralis) (UniProt P08659); assay: inhibition of purified Photinus pyralis luciferase – biochemical, luminescence, purified enzyme, 2006 set, primary screen (AID 1141); details: purified firefly luciferase, SteadyGlo luminescence, 30 min; higher = more signal, called active from +8 up or from −8 down;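 note: cell-free assay with purified firefly luciferase at 100 ng per well in PBS; test concentration not given here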
Sequence of Luciferin 4-monooxygenase (Photinus pyralis) (P08659 whole entry, looked up): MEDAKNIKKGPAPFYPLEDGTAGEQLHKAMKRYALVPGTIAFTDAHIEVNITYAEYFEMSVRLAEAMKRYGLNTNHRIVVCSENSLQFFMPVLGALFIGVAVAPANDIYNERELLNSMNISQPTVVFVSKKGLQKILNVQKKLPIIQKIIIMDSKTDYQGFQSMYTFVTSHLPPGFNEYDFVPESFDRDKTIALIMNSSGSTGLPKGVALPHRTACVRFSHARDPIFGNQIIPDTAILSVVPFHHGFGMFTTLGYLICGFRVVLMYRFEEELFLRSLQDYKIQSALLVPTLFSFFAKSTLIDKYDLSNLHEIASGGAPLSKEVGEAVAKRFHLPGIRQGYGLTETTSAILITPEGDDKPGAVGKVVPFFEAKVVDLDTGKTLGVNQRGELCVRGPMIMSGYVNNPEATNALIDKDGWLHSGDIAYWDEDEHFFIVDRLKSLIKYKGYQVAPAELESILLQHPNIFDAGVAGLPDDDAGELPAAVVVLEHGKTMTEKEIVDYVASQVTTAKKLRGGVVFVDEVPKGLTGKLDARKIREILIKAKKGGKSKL

Sequence of Concanavalin-A (Canavalia ensiformis) (P02866 whole entry, looked up): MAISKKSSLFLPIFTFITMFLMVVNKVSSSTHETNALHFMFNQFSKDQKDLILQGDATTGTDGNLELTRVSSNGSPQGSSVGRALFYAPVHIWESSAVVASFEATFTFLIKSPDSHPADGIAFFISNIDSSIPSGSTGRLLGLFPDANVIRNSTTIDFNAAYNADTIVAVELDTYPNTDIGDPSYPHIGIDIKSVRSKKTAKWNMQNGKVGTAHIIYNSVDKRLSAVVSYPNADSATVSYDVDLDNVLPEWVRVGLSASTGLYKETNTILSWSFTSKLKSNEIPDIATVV
Sequence of Albumin (Bos taurus) (P02769 whole entry, looked up): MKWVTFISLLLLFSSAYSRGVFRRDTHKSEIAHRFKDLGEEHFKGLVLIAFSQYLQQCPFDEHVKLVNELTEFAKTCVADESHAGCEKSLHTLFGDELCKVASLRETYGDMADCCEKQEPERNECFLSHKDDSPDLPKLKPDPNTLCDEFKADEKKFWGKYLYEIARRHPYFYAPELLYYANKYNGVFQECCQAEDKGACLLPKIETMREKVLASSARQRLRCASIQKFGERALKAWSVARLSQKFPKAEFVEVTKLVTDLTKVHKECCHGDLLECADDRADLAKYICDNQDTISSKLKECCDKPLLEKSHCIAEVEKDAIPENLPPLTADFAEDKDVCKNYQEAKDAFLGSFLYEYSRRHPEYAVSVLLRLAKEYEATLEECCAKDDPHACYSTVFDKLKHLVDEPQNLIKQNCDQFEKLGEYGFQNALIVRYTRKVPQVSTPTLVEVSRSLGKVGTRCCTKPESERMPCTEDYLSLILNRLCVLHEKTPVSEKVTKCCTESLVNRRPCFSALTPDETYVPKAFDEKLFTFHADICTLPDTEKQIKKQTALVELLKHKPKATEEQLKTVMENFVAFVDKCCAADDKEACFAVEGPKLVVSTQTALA
Sequence of Focal adhesion kinase 1 (Homo sapiens) (Q05397 whole entry, looked up): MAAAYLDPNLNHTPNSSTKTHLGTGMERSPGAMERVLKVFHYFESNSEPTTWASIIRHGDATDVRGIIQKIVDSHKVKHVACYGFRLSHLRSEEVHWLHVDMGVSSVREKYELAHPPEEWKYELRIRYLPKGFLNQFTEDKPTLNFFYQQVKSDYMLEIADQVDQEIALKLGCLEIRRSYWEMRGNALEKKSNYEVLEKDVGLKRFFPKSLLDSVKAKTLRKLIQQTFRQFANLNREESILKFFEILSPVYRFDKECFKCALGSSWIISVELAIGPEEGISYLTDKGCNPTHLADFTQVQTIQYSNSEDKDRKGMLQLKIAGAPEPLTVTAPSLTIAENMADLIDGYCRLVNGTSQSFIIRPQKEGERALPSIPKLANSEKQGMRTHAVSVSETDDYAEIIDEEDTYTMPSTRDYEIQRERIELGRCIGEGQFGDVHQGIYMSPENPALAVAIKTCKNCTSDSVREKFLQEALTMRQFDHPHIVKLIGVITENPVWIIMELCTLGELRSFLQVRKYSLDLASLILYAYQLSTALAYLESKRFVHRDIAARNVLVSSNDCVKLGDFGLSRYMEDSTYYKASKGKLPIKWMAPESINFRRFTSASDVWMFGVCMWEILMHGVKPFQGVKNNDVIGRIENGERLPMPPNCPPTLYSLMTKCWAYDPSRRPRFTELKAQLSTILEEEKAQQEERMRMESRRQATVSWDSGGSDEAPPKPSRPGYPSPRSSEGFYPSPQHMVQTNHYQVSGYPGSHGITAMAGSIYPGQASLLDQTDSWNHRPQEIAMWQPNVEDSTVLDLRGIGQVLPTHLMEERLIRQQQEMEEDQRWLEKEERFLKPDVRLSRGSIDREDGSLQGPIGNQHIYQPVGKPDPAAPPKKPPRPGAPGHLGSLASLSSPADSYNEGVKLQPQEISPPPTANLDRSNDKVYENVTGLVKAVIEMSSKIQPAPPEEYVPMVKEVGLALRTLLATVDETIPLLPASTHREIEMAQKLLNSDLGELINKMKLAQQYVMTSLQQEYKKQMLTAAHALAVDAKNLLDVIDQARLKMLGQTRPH
Sequence of Follistatin (Homo sapiens) (P19883 whole entry, looked up): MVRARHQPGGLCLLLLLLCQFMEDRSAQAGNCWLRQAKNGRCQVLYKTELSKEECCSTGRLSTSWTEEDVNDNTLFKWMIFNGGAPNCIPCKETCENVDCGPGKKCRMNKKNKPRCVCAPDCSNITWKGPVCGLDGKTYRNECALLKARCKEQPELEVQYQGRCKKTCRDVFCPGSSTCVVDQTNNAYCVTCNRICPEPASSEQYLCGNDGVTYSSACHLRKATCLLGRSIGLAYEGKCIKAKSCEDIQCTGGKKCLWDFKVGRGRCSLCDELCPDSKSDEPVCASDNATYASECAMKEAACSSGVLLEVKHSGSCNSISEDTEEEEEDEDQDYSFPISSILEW
Sequence of Fibroblast growth factor 2 (Homo sapiens) (P09038 whole entry, looked up): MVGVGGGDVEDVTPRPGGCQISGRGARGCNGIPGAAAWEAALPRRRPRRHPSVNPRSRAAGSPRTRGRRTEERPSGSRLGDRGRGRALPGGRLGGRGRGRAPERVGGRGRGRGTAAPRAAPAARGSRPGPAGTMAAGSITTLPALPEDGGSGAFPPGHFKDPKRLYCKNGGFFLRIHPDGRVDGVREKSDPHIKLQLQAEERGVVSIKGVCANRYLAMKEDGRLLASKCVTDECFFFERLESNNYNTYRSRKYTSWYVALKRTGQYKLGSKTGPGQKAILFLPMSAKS

| Compound | composite z-score [1] | composite Z-score [2] | composite z-score [3] | composite z-score [4] | composite z-score [5] | composite z-score [6] | composite z-score [7] | composite z-score [8] | composite z-score [9] | composite z-score [10] | composite z-score [11] | composite z-score [12] | composite z-score [13] | composite z-score [14] | composite z-score [15] | composite z-score [16] | z-score [17] | composite z-score [18] | composite z-score [19] | z-score [20] |
| --- | --- | --- | --- | --- | --- | --- | --- | --- | --- | --- | --- | --- | --- | --- | --- | --- | --- | --- | --- | --- |
| COCCOC(=O)N1C(=O)[C@@]2(c3cc(C#CCNC(N)=O)ccc31)[C@H](c1ccccc1OCCO)N1[C@H](c3ccccc3)[C@H](c3ccccc3)OC(=O)[C@H]1[C@@H]2C(=O)NC[C@H](O)c1ccccc1 | 0.679 | 0.25 (inactive) | 0.163 | -0.113 | 0.681 | 2.12 | 0.717 | 1.28 | 0.0781 | 1.08 | 1.06 | 1.2 | 0.499 | 0.943 | 1.28 | 0.472 | -1.31 | 0.688 | 0.832 | 0.311 (inactive) |
| Cc1ccc([C@@H]2CC=C(C(=O)O)[C@H](c3ccccc3)N2S(=O)(=O)c2ccc(C)cc2)cc1 | 1.02 | 1.1 (inactive) | 0.254 | 0.0344 | 0.546 | 2.36 | 0.581 | 1.31 | -2.11 | 1.22 | 2.65 | 1.24 | 0.574 | 0.894 | -0.358 | -0.847 | -1.47 | -0.691 | 1.35 | 1.33 (inactive) |
| CCC(=O)[C@]12O[C@@]3([C@@H]4C(=O)OCC[C@@H]41)N(CC)C(C)=C(C(=O)OC)[C@@H](c1ccccc1)N3C2=O | -0.499 | -0.302 (inactive) | -0.122 | -0.157 | 0.828 | -0.68 | 0.448 | -0.516 | 0.841 | -0.0306 | 1.41 | -1.67 | 0.335 | -0.62 | 0.754 | 0.111 | -0.404 | 0.373 | -0.0702 | -0.533 (inactive) |
| O=C1O[C@H](c2ccccc2)[C@H](c2ccccc2)N2[C@H]1[C@@H](C(=O)Nc1nc3ccccc3s1)[C@]1(C(=O)Nc3ccc(C#CC4(O)CCCCCC4)cc31)[C@H]2c1ccc(O)cc1 | 0.934 | 0.928 (inactive) | 0.116 | -0.0283 | 0.415 | 2.53 | 0.797 | 1.3 | 0.528 | 1.14 | 1.71 | 1.2 | 0.164 | 1 | 1.29 | 1.31 | -2.35 | 0.666 | 0.856 | -1.27 (inactive) |
| C=CCNC(=O)[C@@H]1[C@H]2C(=O)O[C@H](c3ccccc3)[C@H](c3ccccc3)N2[C@H](c2ccc(OCCO)cc2)[C@@]12C(=O)N(C(=O)OCCOC)c1ccc(C#CC3(O)CCCCCC3)cc12 | 0.801 | 1.7 (inactive) | 0.353 | -0.0502 | 0.572 | 1.5 | 0.568 | 1.3 | -0.0335 | 1.07 | 0.166 | 1.2 | 0.262 | 0.827 | 1.18 | 0.833 | -1 | 0.326 | 1.15 | -2.35 (inactive) |
| C=CCC(OC(C)=O)[C@@H]1[C@@H](N(Cc2cccc3ccccc23)C(=O)Cc2ccc(F)cc2)c2cc(OCCCO)ccc2N1C(=O)Cc1ccc2ccccc2c1 (stereo not given in full) | 0.0257 | -0.227 (inactive) | -0.0881 | -0.0194 | -0.117 | 0.293 | -0.27 | -0.146 | -0.214 | -1.5 | -0.404 | -0.329 | 0.317 | -0.175 | 0.0802 | -0.391 | 0.331 | -0.258 | 0.191 | 0.693 (inactive) |
